Data as given in PubChem BioAssay AID504500 (NMMLSC, 2011).
Potency and affinity values are given separately. Activity calls are given as the source filed them.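 Rule for the calls: active = compounds whose curve fit is tight, with span above 25% and half-effect concentration below 10 µM; inactive = the rest.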

What follows are molecules tested against Beta-adrenergic receptor kinase 1 (Homo sapiens) (UniProt P25098) (assay: aptamer displacement from bead-bound GRK2 – biochemical, cherry pick 1, bead flow cytometry, dose response (AID 504500)). Conditions: bead-bound biotinylated GRK2, FAM-aptamer displacement; series mostly up to 33 µM; inhibition of aptamer binding: at the top concentration.
Beta-adrenergic receptor kinase 1 (Homo sapiens), sequence (P25098 whole entry, looked up): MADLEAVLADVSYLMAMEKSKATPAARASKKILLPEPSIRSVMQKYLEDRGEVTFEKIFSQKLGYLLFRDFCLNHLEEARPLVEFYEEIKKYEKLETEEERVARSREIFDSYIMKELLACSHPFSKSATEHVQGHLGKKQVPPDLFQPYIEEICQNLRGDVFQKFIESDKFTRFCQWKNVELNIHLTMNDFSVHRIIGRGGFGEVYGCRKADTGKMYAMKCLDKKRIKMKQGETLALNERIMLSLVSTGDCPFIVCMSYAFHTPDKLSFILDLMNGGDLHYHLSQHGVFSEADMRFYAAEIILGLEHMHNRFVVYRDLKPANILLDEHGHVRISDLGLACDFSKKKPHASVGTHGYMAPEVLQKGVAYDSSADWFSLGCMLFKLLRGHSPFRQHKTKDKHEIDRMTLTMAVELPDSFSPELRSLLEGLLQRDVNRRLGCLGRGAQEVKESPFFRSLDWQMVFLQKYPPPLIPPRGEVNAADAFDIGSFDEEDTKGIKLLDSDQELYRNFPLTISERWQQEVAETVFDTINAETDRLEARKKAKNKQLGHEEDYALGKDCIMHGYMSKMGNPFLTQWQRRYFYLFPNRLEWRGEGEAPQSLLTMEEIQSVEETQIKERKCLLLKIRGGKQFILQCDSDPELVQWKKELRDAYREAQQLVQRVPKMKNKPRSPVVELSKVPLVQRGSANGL

Inhibition of aptamer binding, inactive:
O=C(O)C1C2C=CC(CC2)C1C(=O)O (stereo unspecified) -2.57%
Cc1ccc(OCC(=O)c2c(N)n(C)c(=O)n(C)c2=O)c([N+](=O)[O-])n1 85%
CC(=O)N1CCN(Cc2nc3cc(Cl)ccc3c(=O)[nH]2)CC1 59.3%
Cn1c(=O)c(C(=O)NNC(=O)c2cccc(Cl)c2)c(O)c2ccccc21 85.8%
C=C(C)C(=O)Nc1cccc(C2=NOC3(C2)C[C@H](C(N)=O)N(C(=O)CC#N)C3)c1 (stereo partly specified) -8.72%
O=C(CCS(=O)(=O)c1ccc(Br)cc1)NCCc1ccc(Cl)cc1 87.3%
O=C(CCS(=O)(=O)c1ccc(Br)s1)Nc1ccccc1Br 31.5%
Cc1cc2ccccc2n1CCNC(=O)C(C)Oc1ccccc1 (stereo unspecified) 63.4%
O=C(CCS(=O)(=O)c1ccc(Br)cc1)NCc1cccs1 78.5%
CCN1/C(=C\c2ccc3ccccc3[n+]2CC)Sc2cc(C)ccc21 63.6%
CCN1/C(=C/c2ccc3ccc(C)cc3[n+]2CC)Sc2ccccc21 -3.68%
COc1ccc(S(=O)(=O)NCC(c2ccc(F)cc2)N2CCN(C)CC2)cc1 (stereo unspecified) -4.14%
COc1ccc(NC(=O)CCS(=O)(=O)c2ccc(Br)s2)cc1 63.9%
C=C(C)C(=O)Nc1cccc(C2=NOC3(C2)C[C@@H](C(N)=O)N(C(=O)/C=C/CC)C3)c1 (stereo partly specified) 60.9%
CCc1ccccc1NC(=O)CCS(=O)(=O)c1ccc(Br)cc1 55.8%
COc1ccccc1-[n+]1c(C)cc(/C=C2\Sc3ccccc3N2C)cc1C -8.14%
O=C(CCS(=O)(=O)c1ccc(Br)cc1)NC1CCCC1 49.7%
O=P(c1ccccc1)(c1ccccc1)c1cc(S(=O)(=O)O)ccc1O -2.57%
COc1ccc(OC)c(N2C(=O)[C@@H]3C(c4ccccc4Cl)=NO[C@@H]3C2=O)c1 76.3%
CC(=O)Nc1ccc(N(C)C)cc1[N+](=O)[O-] 7.48%
Cc1oc(-c2ccc(Cl)cc2)nc1CN1CCCC(C(=O)NCc2cccnc2)C1 (stereo unspecified) -6.31%
C=C(C)C(=O)Nc1cccc(C2=NOC3(C2)C[C@@H](C(N)=O)N(C(=O)/C=C/C=C/C)C3)c1 (stereo partly specified) 84.2%
Cc1cccc(N2CCN(C(=O)CCS(=O)(=O)c3ccc(Br)cc3)CC2C)c1 (stereo unspecified) 95.7%
Cc1cc2ccccc2n1CCNC(=O)c1ccccc1 -0.61%
CCOc1ccc(CCNC(=O)CCS(=O)(=O)c2ccc(Br)cc2)cc1OCC 2.77%
CNC(=O)c1[nH]cnc1C(=O)Nc1ccc(F)cc1 1.5%
C=C(C)C(=O)Nc1cccc(C2=NOC3(C2)C[C@@H](C(N)=O)N(C(=O)C(=C)C)C3)c1 (stereo partly specified) 60.3%
COc1cc(/C=C2\CCc3c2nc2ccccc2c3C(=O)O)cc(OC)c1OC -1.83%
COc1ccccc1CNS(=O)(=O)c1ccc2[nH]cc(C(=O)O)c(=O)c2c1 53.4%
CCN1/C(=C/C=C/c2sc3ccccc3[n+]2CC)Sc2ccccc21 -5.22%
CCOc1ccccc1NC(=O)CCS(=O)(=O)c1ccc(Br)cc1 1.18%
